Laboratory results reported in PubChem BioAssay (EPA / NIEHS).
Calls of active or inactive are those of the source. Rule for the calls: active = hit-call score of the fitted dose curve at least 0.9, where 1 is the maximum; inactive = score below 0.9.

Read-out: Tumor necrosis factor receptor superfamily member 6 (Homo sapiens) (UniProt P25445)
Experiment: LTEA_HepaRG_FAS: Life Technologies and Expression Analysis (LTEA) Assay for Fas cell surface death receptor (FAS) using HepaRG (AID 2283447)
Conditions: mRNA level, 48 h; actives raise or lower the signal
Procedure: LTEA_HepaRG is a cell based, multiplexed-readout assay that uses HepaRG, a human liver cell line, with measurements taken at 48 hours after chemical dosing on a 96-well plate.LTEA_HepaRG_FAS is one of 102 assay component(s) measured in the LTEA HepaRG cell culture assay. It is a marker of Cell proliferation, survival, death.Data from the assay component LTEA_HepaRG_FAS was analyzed into 1 endpoint. This assay endpoint, LTEA_HepaRG_FAS, was analyzed with bidirectional fitting relative to DMSO as the negative control and baseline of activity. Using a type of inducible reporter, measures of mRNA induction for gain or loss-of-signal activity can be used to understand regulation of transcription factor activity. To generalize the intended target to other relatable targets, this assay endpoint is annotated to the cytokine receptor intended target family, where the subfamily is TNF receptor.
A total of 1060 chemcials from the ToxCast library were tested in eight-point concentration-response experiments. Cell culture and cytotoxicity assays were conducted at Thermo Fisher Scientific's Custom Services facility (Madison, WI). A single lot of human HepaRG cells (Thermo Fisher Scientific, Frederick, MD) was used for the cell culture experiments. 96-well format collagen type I coated plates of human HepaRG cells were prepared using established methods. Briefly, cryopreserved HepaRG cells were thawed, plated at a density of approximately 100,000 cells/well in HepaRG Thaw, Plate, and General Purpose media (HPRG770, Thermo Fisher Scientific), and incubated for 48 hours. 0.5% DMSO was selected as vehicle control to balance the requisite need of DMSO in HepaRG cultures to maintain differentiation (for example, baseline metabolism, proportions of hepatocytes vs. cholangiocytes), while enabling further hepatic receptor pathway activation (for example, PXR and CAR) in response to chemical exposure. 48 hours after plating, the culture medium was replaced with HepaRG Serum-Free Incudtion Media. Cells were exposed to each test chemical in duplicate and maintained in CO2 incubators for another 48 hours. Chemical plates were thawed to room temperature and 200x concentrations of treatment groups were prepared. 8-point conentration-reponse curves were made with the highest exposure at 100 uM, followed by half-log dilutions, all in 0.5% DMSO. Each test plate contained variouse controls, induction positive controls (1mM phenobarbital), cytotoxicity positive controls ([…] aflatoxin B1), vehicle controls (0.5% DMSO), and total lysis controls (0.5% DMSO). Cell morphology images were taken using an Essen IncuCyte FLR automated microscope, with six 96-well plates imaged in about 24 minutes. Images were captured and exported and JPEG files. Spent culture media was transfered to black-well plates for the LDH assay, and remaining media was sorted at -80 C for later use. Cells were treated with RLT buffer and frozen until shipped for gene expression analysis. Total RNA was isolated from the cell suspension in 75 uL of Buffer RLT (Qiagen, Germantown, MD 20874) by Quintiles/Expression Analysis (Durham, NC) using a custom isolation procedure. Total RNA from each plate well was transferred to a preamplification plate. Fluidigm's 96.96 Dynamic ArrayTM (Fluidigm, Amsterdam, the Netherlands) technology was used for gene expression analyses by quantitative reverse transcription polymerase chain reaction (qRT-PCR, performed by Quintiles/Expression Analysis, Durham, NC)89. Standard TaqManTM Assays (Applied Biosystems/ThermoFisher Scientific, Foster City, CA) were used to assess the expression of 93 genes selected based on their selectivity and sensitivity to important hepatic receptors known to be modulated by environmental chemicals; importance in human hepatocyte functionality; and hepatotoxicity. […]

| Structure (SMILES) | outcome | AC50 |
| --- | --- | --- |
| CC(=O)OCC(COC(C)=O)OC(C)=O | inactive | – |
| O=Cc1ccccc1C=O | inactive | – |
| CCCCCCC(CCCCCCCCCCC(=O)OCC(COC(C)=O)OC(C)=O)OC(C)=O (stereo not given) | inactive | – |
| Cc1c(C)c2c(c(C)c1O)CCC(C)(COc1ccc(CC3SC(=O)NC3=O)cc1)O2 (stereo not given) | inactive | – |
| C=CCCCCCCCCCCCC | inactive | – |
| CN(C)C(=O)NC1(c2ccccc2)CCN(CC[C@@]2(c3ccc(F)c(F)c3)CN(C(=O)c3ccccc3)CCO2)CC1 | inactive | – |
| C/C=C/c1ccc(OC)cc1 | inactive | – |
| CC(C)c1cccc(C(C)C)c1 | inactive | – |
| CC(C)COC(=O)CCCCC(=O)OCC(C)C | inactive | – |
| CC(C)OC(=O)C(C)(C)Oc1ccc(C(=O)c2ccc(Cl)cc2)cc1 | inactive | – |
| CCCCC(CC)CO (stereo not given) | inactive | – |
| COc1ccc(C(=O)Nc2nc3ccccc3c(NCc3ccccc3)c2C#N)cc1 | inactive | – |
| O=C1OC(c2ccc(O)cc2)(c2ccc(O)cc2)c2ccccc21 | inactive | – |
| OCC(O)CO | inactive | – |
| CC(C)(O)c1ccc(CNC(=O)c2cccnc2Oc2ccc(F)cc2)cc1 | inactive | – |
| O=C(O)CN(CC(=O)O)CC(=O)O | inactive | – |
| O=C1NC(=O)C(c2ccccc2)(c2ccccc2)N1 | inactive | – |
| CCCCCCC(C=O)=Cc1ccccc1 | inactive | – |
| Cn1cnc2c1c(=O)[nH]c(=O)n2C | inactive | – |
| Cc1cc(SC2=C(O)C[C@@](CCc3ccc(N)cc3)(C(C)C)OC2=O)c(C(C)(C)C)cc1CO | inactive | – |

| Structure (SMILES) | outcome | AC50 |
| --- | --- | --- |
| CC(C)c1cccc(C(C)C)c1NC(=O)NS(=O)(=O)c1cc(C(C)(C)O)co1 | inactive | – |
| NCCOCCOCCN | inactive | – |
| c1ccc2occc2c1 | inactive | – |
| Nc1nc(Cl)nc2c1ncn2[C@H]1C[C@H](O)[C@@H](CO)O1 | – | 209 nM (active) |
| S=c1[nH]c2ccccc2s1 | inactive | – |
| CCCCCCCCCCCCCCOS(=O)(=O)O | inactive | – |
| C=CCc1ccc(OC)c(OC)c1 | inactive | – |
| Cc1cn([C@H]2C=C[C@@H](CO)O2)c(=O)[nH]c1=O | inactive | – |
| CCCCc1nc2cccnc2n1Cc1ccc(-c2ccccc2-c2nnn[nH]2)cc1 | inactive | – |
| CC1(C)C(=O)NC(=O)N1CO | inactive | – |
| CC(=O)CC(c1ccccc1)c1c(O)c2ccccc2oc1=O (stereo not given) | inactive | – |
| O=C(Oc1ccccc1)c1cccc(C(=O)Oc2ccccc2)c1 | inactive | – |
| CN(C)C(=O)NC1(c2ccccc2)CCN(CCC[C@]2(c3ccc(Cl)c(Cl)c3)CCCN(C(=O)c3ccccc3)C2)CC1 | inactive | – |
| CSc1ccc(Oc2ccc(S(N)(=O)=O)cc2CN(C)C)cc1C | inactive | – |
| CCc1nc(N)nc(N)c1-c1ccc(Cl)cc1 | inactive | – |
| CCCCCCCC(=O)OC | inactive | – |
| CCCCC(CC)COP(=O)(OCC(CC)CCCC)OCC(CC)CCCC (stereo not given) | inactive | – |
| Oc1ccc(O)cc1 | inactive | – |
| Cc1ccc(C(C)(C)C)c(O)c1 | inactive | – |
| COC(=O)CCCC(=O)OC | inactive | – |
